Compounds with a hit are over-represented: about 6.7% of the library has one in this group of screens.
C diff growth – C. difficile growth inhibitors, primary screen, HTS; Clostridium difficile clinical isolate growth, OD600, 24 h; active compounds read low; growth activity, negative = inhibition, % at 16 µg/mL (by protocol); 0.25% of 86,000 active;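 active = mean growth activity at or below -80% and every replicate also at or below -80%; inconclusive = mean at or below -80% but some replicate above -80%; inactive = mean growth activity above -80%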;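 note: 0% = DMSO wells and -100% = levofloxacin 16 µg/mL wells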
Pf Dd2 inh – P. falciparum Dd2 growth inhibitors, primary screen, SYBR Green fluorescence, single dose replicates; 72 h; active compounds read low; 2.3% of 94,000 active; activity change, % at 10 µM; in the data active = activity change below about -80%; inconclusive = no clear call, values can overlap the other calls
T cruzi growth-1 – T. cruzi intracellular proliferation inhibitors, primary screen, cell-based, beta-gal Tulahuen parasites, NIH3T3 host, luminescence. 5.9% of 77,000 active. AID 624255, 2012. inhibition, % at 8.34 µM. T. cruzi beta-gal in NIH3T3, GalScreen luminescence, 90 h;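 active = mean inhibition above about 93%, with at least 55% of replicates each passing it, limit read from the data, passing the limit was not always enough; inconclusive = only one of those two conditions holds; inactive = neither condition holds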
T cruzi growth-2 – T. cruzi intracellular proliferation inhibitors, confirmation, cell-based, NIH3T3 host, beta-gal parasite, luminescence, cherry-pick. shares compounds with T cruzi growth-1. T. cruzi beta-gal in NIH3T3, GalScreen luminescence, 90 h. inhibition, % at 8.35 µM. 72% of 5,600 active. AID 651739, 2012;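 active = mean replicate inhibition above about 95% and at least 55% of replicates individually reaching it, limit read from the data; inconclusive = only one of the two criteria is met; inactive = neither criterion is met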
T cruzi growth-3 – inhibitors of intracellular T. cruzi replication, confirmation, NIH3T3 host cells, beta-gal parasites, cherry-pick, set 2 | shares compounds with T cruzi growth-1 | T. cruzi beta-gal in NIH3T3, GalScreen luminescence, 90 h | inhibition, % at 2.09 µM | 21% of 5,600 active | AID 651740, 2012;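 active = mean inhibition above about 95%, with at least 55% of replicates also reaching it, limit read from the data; inconclusive = meets just one of the two conditions; inactive = meets neither condition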;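 note: plate controls were neutral control median for no effect and positive control median for full effect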
3T3 cytotox – cytotoxicity in mouse NIH/3T3 fibroblasts, confirmation, cytotoxicity control for T. cruzi proliferation inhibitor project, cell-based, cherry-pick, single point; cytotoxicity (signal decrease), % at 8.35 µM; shares compounds with T cruzi growth-1; 14% of 5,600 active; AID 651742, 2012; NIH/3T3 viability, CellTiter-Glo ATP luminescence, 90 h;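 active = mean signal decrease across replicates above about 35% based on untreated-well scatter, with enough replicates individually passing, limit read from the data; inconclusive = no rule stated though some were filed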;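 note: 0% = median of neutral control wells and 100% = median of positive control wells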
NIH3T3 tox 2 – NIH/3T3 fibroblast cytotoxicity, confirmation, cytotoxicity control, cell-based, cherry-pick, single point, set 2. shares compounds with T cruzi growth-1. NIH/3T3 viability, CellTiter-Glo ATP luminescence, 90 h. inhibition, % at 24.9 µM. 56% of 5,600 active. AID 651744, 2012;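 active = mean loss of cell viability signal at or above a set limit, and enough replicates individually reaching it; inconclusive = meets only the mean limit or only the replicate share; inactive = meets neither condition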;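 note: 0% = median of neutral control wells and 100% = median of positive control wells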
The depositor's hits bear a star; ? = inconclusive; . = no result shown.

SMILES	C diff growth	Pf Dd2 inh	T cruzi growth-1	T cruzi growth-2	T cruzi growth-3	3T3 cytotox	NIH3T3 tox 2
Cc1ccc(S(=O)(=O)N(C)C[C@@H]2Oc3ccc(NC(=O)Nc4cccc5ccccc45)cc3C(=O)N([C@@H](C)CO)C[C@@H]2C)cc1	.	-43.9	89.6	.	.	.	.
C[C@@H]1CCCCO[C@@H](CN(C)Cc2ccncc2)[C@H](C)CN([C@@H](C)CO)C(=O)c2cc(NC(=O)CCCN(C)C)ccc2O1	-0.7	-0.1	7.7	.	.	.	.
CCCC(=O)Nc1ccc2c(c1)C(=O)N(C)[C@H]1CC[C@H](CC(=O)Nc3ccccc3)O[C@H]1CO2	3.2	1.3	22.6	.	.	.	.
C[C@H](CO)N1C[C@H](C)[C@@H](CN(C)C(=O)Nc2ccc3c(c2)OCO3)Oc2ccc(NC(=O)CCCN(C)C)cc2C1=O	-6.2	40.4	.	.	.	.	.
CCC(=O)N1CC(=O)N2[C@H](C1)[C@H](c1ccc(C#Cc3cccnc3)cc1)[C@@H]2CO	-6.8	25.2	.	.	.	.	.
C[C@@H]1CN([C@@H](C)CO)S(=O)(=O)c2ccc(-c3ccc(F)cc3)cc2O[C@H]1CN(C)C(=O)C1CCC1	.	-54.2	84.7	.	.	.	.
C[C@@H]1CCCCO[C@@H](CN(C)C(=O)c2ccccc2)[C@H](C)CN([C@@H](C)CO)C(=O)c2cc(NC(=O)Nc3ccc(C(F)(F)F)cc3)ccc2O1	3.1	-15.6	102.2*	105.2*	107.8*	-7.8	-5.7
CC(=O)N1CCCCN2[C@H](CO)[C@H](c3ccc(-c4cccc(C)c4)cc3)[C@@H]2C1	-10.6	-23.9	78.2	.	.	.	.
CC(C)NC(=O)N(C)C[C@@H]1Oc2ncc(-c3ccccc3F)cc2C(=O)N([C@@H](C)CO)C[C@@H]1C	-4.8	19.4	22.6	.	.	.	.
C[C@@H]1CCCCO[C@@H](CN(C)C(=O)Nc2cccc3ccccc23)[C@@H](C)CN([C@@H](C)CO)C(=O)c2cc(NC(=O)C3CCCCC3)ccc2O1	18.0	-89.6*	?	109.8*	68.6	-5.4	0.4
Cc1cccc(-c2ccc([C@H]3[C@H]4CN(C(=O)c5ccc6c(c5)OCO6)CCCCN4[C@H]3CO)cc2)c1	-3.6	-40.9	116.0*	105.0*	56.6	30.8	106.1*
COc1ccc(NC(=O)Nc2cccc3c2O[C@H](CN(C)C(=O)Nc2ccccc2)[C@H](C)CN([C@@H](C)CO)C3=O)cc1	2.9	-14.8	11.4	.	.	.	.
COc1ccc(C#Cc2ccc([C@H]3[C@H](CO)N4CCCCN(C(=O)c5ccncc5)C[C@@H]34)cc2)cc1	39.2	-27.8	116.4*	113.6*	69.9	27.6	96.5*
O=S(=O)(N[C@H]1CC[C@@H](CCn2cc(-c3cccc(F)c3)nn2)O[C@H]1CO)c1ccc(Cl)cc1	.	-42.2	111.4*	55.8	26.7	-13.4	18.5
N#C[C@H]1[C@@H](c2ccc(C#CC3CCCC3)cc2)[C@H](CO)N1C(=O)Cc1ccccn1	-0.7	-51.4	.	.	.	.	.
CO[C@@H]1CN(C)C(=O)c2ccc(NC(=O)C3CCCC3)cc2OC[C@@H](C)N(C(=O)Nc2ccc(C(F)(F)F)cc2)C[C@H]1C	.	.	57.5	.	.	.	.
COCC#Cc1ccc([C@H]2[C@@H](CO)N3CCCCN(C(=O)CN(C)C)C[C@H]23)cc1	2.3	29.5	120.7*	50.5	35.5	-24.2	-4.0
CCCNC(=O)C[C@H]1CC[C@@H]2[C@H](COc3ccc(NS(=O)(=O)c4ccccc4C)cc3C(=O)N2C)O1	13.9	0.0	4.2	.	.	.	.
CN1c2ccc(-c3cccc(C#N)c3)cc2[C@H]2[C@H](CCN2C(=O)CN2CCOCC2)[C@H]1CO	-9.0	-26.1	?	107.9*	9.2	2.0	15.8
Cc1ccccc1-c1ccc([C@H]2[C@@H](CO)N3CCCCN(C(=O)NC4CCCC4)C[C@@H]23)cc1	-6.7	26.1	106.0*	108.1*	92.9	17.1	80.8*

Compound activity from PubChem.
